Compounds with a hit are over-represented: about 4.2% of the library has one in this group of screens.
TRPV1 potentiator = human TRPV1 potentiation; potentiation, % at 8.33 µM; TRPV1-expressing cells, Fluo-8 calcium influx, capsaicin EC20 potentiation; actives 0.02% (n = 320,000); AID 540277; Q8NER1; in the data active means potentiation above about 80%; inconclusive means between about 30% and that limit; further: 0% is about no effect
Target sequence (Q8NER1 whole entry, looked up): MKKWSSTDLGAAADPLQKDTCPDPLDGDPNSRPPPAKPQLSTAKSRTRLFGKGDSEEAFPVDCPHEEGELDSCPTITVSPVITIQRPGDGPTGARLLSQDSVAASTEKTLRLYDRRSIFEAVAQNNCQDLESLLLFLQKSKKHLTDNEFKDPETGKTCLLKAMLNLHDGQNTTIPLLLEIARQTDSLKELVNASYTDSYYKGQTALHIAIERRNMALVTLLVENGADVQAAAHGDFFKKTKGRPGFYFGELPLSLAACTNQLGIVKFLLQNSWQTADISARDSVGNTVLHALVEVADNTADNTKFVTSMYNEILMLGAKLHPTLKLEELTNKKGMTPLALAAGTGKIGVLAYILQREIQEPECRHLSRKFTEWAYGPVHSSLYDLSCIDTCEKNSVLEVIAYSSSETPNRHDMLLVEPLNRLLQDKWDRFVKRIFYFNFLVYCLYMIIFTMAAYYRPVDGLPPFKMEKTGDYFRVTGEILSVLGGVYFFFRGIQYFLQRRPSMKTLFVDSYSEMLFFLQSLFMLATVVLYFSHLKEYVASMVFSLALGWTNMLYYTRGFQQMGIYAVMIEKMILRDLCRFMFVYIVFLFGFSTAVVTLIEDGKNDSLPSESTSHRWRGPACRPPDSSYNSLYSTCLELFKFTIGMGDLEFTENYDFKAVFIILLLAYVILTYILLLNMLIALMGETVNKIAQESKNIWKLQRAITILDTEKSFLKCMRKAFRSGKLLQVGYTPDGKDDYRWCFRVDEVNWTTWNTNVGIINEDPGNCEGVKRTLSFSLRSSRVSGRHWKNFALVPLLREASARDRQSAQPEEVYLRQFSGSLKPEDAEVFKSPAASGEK
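TRPV1-expressing cells were cultured overnight at 35.5C and loaded with Fluo-8 calcium dye for 40 to 90 min at room temperature. After a 10 s baseline, compound was added and calcium influx was read kinetically for 3 min (ex 480/em 520 nm).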
D1 antag = blocks dopamine activation of the human D1 receptor; P21728; HEK293 TREx D1 cells, calcium flux, dopamine EC80; hits give low values; activity change, negative = inhibition, % at 10 µM; actives 3.2% (n = 360,000); AID 504652; in the data active means activity change below about -30%; further: on the % scale 0 is the no-effect control and ±100 the full control effect
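Kinetic fluorescence of a calcium dye serves as the read-out. D1-expressing Hek293 Trex cells, induced overnight at 30 C, are exposed to compound for 180 s before an EC80 dopamine addition, then read 180 s further.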
TRPV1 ag = human TRPV1 agonism | Q8NER1 | TRPV1-expressing cells, Fluo-8 calcium influx, agonist mode | activation, % at 8.33 µM | actives 0.19% (n = 320,000) | AID 540275; in the data active means activation above about 80%; inconclusive means between about 30% and that limit; further: 0% is about no effect
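Fluo-8 calcium influx in TRPV1-expressing cells, kinetic read (ex 480/em 520 nm). Compound added and read 3 min for agonist activity, followed by capsaicin at EC20 final and 2 min further read for enhancement.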
D1 potentiator = human D1 dopamine receptor positive modulation; actives 0.036% (n = 360,000); HEK293 TREx D1 cells, calcium flux, dopamine EC20 potentiation; P21728; potentiation, % at 10 µM; in the data active means potentiation above about 30%; further: 0% is about no effect
D1 ag = agonists of human D1 dopamine receptor | actives 1% (n = 360,000) | P21728 | activation, % at 2 µM | HEK293 T-REx D1 cells, calcium flux, agonist mode; in the data active means activation above about 30%; further: 0% is about no effect
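Tetracycline-induced HEK293 TREx D1 cells, force-coupled to calcium signalling, were dye-loaded with a no-wash calcium kit. Compound was pin-added after a 10 s baseline. Fluorescence was read kinetically at 1 cycle/s for 180 s, with calcium rises flagged as agonism.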
Active calls of the source: *; ? = inconclusive; . = no result given.

SMILES	TRPV1 potentiator	D1 antag	TRPV1 ag	D1 potentiator	D1 ag
COc1ccccc1CNS(=O)(=O)c1cc(C(=O)Nc2cccc(C(F)(F)F)c2)ccc1F	.	-23	.	-4	0
CCOc1ccc(-n2c(=O)c3c4c(sc3n(CC(=O)NC(C)CC)c2=O)CCC4)cc1 (stereo unspecified)	.	-3	.	-2	6
CCOC(=O)c1cc(-c2ccc(C)cc2)n(CCC(=O)Nc2ccc(C(C)C)cc2)c1C	.	11	.	3	3
CCSC1=NSC2=NC(=O)/C(=C\c3coc4ccccc4c3=O)C(=N)N12	6	-43*	15	4	325*
CCCCCCc1cc2cc(-c3nnc(-c4ccccc4OC)o3)c(=O)oc2cc1O	18	-9	?	-9	303*
COc1ccc(Cl)cc1C(=O)NNC(=S)NC(=O)c1ccc(F)c(F)c1	-11	6	10	-2	171*
CCOc1cc(CNCCO)ccc1OCC(=O)NC(C)(C)C	16	-6	0	2	2
O=C(Nc1ccccc1)Nc1ccc2c(c1)CCC2	-4	-13	?	-1	13
Cc1ccc(NS(=O)(=O)c2ccc(OCC(=O)NCC3CCCO3)cc2)cc1 (stereo unspecified)	-4	-38*	0	-4	10
Cc1c(-c2nc3ccccc3[nH]2)cnn1C	3	-30*	3	-2	1
CCOC(=O)CCCCN(Cc1ccccc1F)S(=O)(=O)c1ccc(F)c(C(=O)Nc2cc(Cl)cc(Cl)c2)c1	.	24	.	4	32*
CC(Sc1nnc(-c2ccco2)n1C)C(=O)N1C(C)CCCC1C (stereo unspecified)	-1	-41*	1	-4	5
O=C(Cc1cccs1)Nc1nc(-c2ccc(F)cc2F)cs1	19	-44*	4	8	15
S=C1Nc2ccccc2Sc2ccc(Cl)cc21	-4	9	17	2	4
CCNC(=O)c1ccc(NS(=O)(=O)c2ccc3[nH]c(=O)[nH]c3c2)cc1	-3	-41*	4	-7	5
CC(C)CCn1c(=O)c2sccc2n2c(CCCC(=O)NCc3ccc(F)cc3)nnc12	.	-6	.	-2	1
CCOC(=O)c1cccc(NC(=O)CC2C(=O)N(c3ccccc3)C(=O)N2Cc2ccco2)c1 (stereo unspecified)	.	3	.	-3	-1
COc1ccc(OC)c(CN2CCC(Cc3ccccc3)CC2)c1	19	-15	-2	-10	9
CC(=O)N1CCN(c2ccc(NC(=O)c3ccc(N4CCCC4)c([N+](=O)[O-])c3)cc2Cl)CC1	1	-2	3	1	2
COc1ccc(CCNC(=O)CSCc2nc(-c3cccc(C)c3)oc2C)cc1OC	.	-2	.	-3	5
CC(=O)c1ccc(NC(=O)c2cn(-c3ccccc3)nc2-c2ccc(Br)cc2)cc1	.	3	.	0	1
CCOC(=O)c1c(C)[nH]c(CCC(=O)NCc2cc(Br)ccc2OC)c1C	.	-15	.	-3	-1
CCOC(=O)C1CCN(C(=O)c2nn(-c3ccc(OC)c(Cl)c3)c(=O)c3c2c2ccccc2n3C)CC1	.	4	.	8	4
O=C(N/N=C/c1ccncc1)c1cc2c(ccc3ccccc32)o1	-5	-32*	?	0	2
COc1ccc(CCNc2nc(SCc3ccccc3F)nc3ccccc23)cc1OC	.	-4	.	0	5
SMILES	TRPV1 potentiator	D1 antag	TRPV1 ag	D1 potentiator	D1 ag
Cc1cc(-c2ccccc2)c2c3c(cn2n1)c(=O)n(C)c(=O)n3C	-34	-24	5	-6	4
CC1CC(C)CN(C(=O)c2ccc3c(c2)N(Cc2ccccc2)CCS3)C1 (stereo unspecified)	9	-7	24	7	2
Cc1ccc(-n2c(C)cc(/C=c3/sc4nc5ccccc5n4c3=O)c2C)cc1	0	-1	1	4	1
COCCCNCCCOc1ccc(C(C)(C)c2ccccc2)cc1	-4	13	-1	0	9
O=C(Nc1cccnc1)c1cc2c(s1)-c1ccccc1OC2	-1	-46*	-3	-18	9
Cc1cccc(N2CCN(CCCNC(=O)Cn3ncc4c([nH]c5ccccc54)c3=O)CC2C)c1 (stereo unspecified)	.	-10	.	-1	-1
CCCN(CCC)C(=O)Cn1c(=O)n(CCCCCC(=O)NCc2ccc3c(c2)OCO3)c(=O)c2sccc21	.	-9	.	0	-1
CC1(C)Oc2ccc(C(=O)NN)cc2NC1=O	9	-38*	-10	-12	2
Cc1nc2c3ccccc3nc(NNC(=O)CCC(=O)N3CCCC(C)C3)n2n1 (stereo unspecified)	17	-33*	-2	-5	0
Cc1ccc(/C=N/NC(=O)Cc2ccc(O)cc2)s1	14	-33*	9	4	3
COc1ccc(OC)c(NC(=O)Cn2cnc3ccc(S(=O)(=O)N4CCC(C)CC4)cc3c2=O)c1	.	-17	.	1	-1
O=C(NCC1CCCN1S(=O)(=O)c1cccs1)c1cccc(Cl)c1 (stereo unspecified)	-25	-32*	9	-4	4
O=C(Nc1ccc(F)cc1)Nc1ccc2c(c1)CCC2	-1	-17	17	-7	2
CC(C)C[C@H]1CN=C(Nc2ccccc2)N1CC1CCCCCC1	-9	-31*	2	-4	29
O=[N+]([O-])c1ccc2nc(Cl)nc(-c3ccccc3)c2c1	5	-34*	2	-1	1
CCCCn1cc(S(=O)(=O)c2cc(C)ccc2C)c(=O)c2cc(F)c(N3CCC(C)CC3)cc21	.	-12	.	1	-1
O=c1[nH]nc(SCc2ccccc2)n1C1CC2C=CC1C2 (stereo unspecified)	4	-32*	2	-3	12
CC(C)(C)C1CCc2c(sc(NC(=O)c3ccncc3)c2C(=O)Nc2ccccc2Cl)C1 (stereo unspecified)	.	-13	.	-2	9
COc1cccc(CN2C(=O)N(c3ccc(C)cc3)C(=O)C2CC(=O)Nc2cc(OC)cc(OC)c2)c1 (stereo unspecified)	.	3	.	1	5
CCOc1ccc(NC(=O)Cn2cnc3sc(C)c(S(=O)(=O)N4CCN(c5ccccc5OC)CC4)c3c2=O)cc1	.	-5	.	1	1
COc1ccc(N(CC(=O)Nc2ccc(C)c(C)c2)S(=O)(=O)c2c(C)noc2C)cc1	23	-42*	2	-12	4
COc1cc(C2c3c(oc4ccccc4c3=O)C(=O)N2c2nncs2)cc(OC)c1OC (stereo unspecified)	.	-4	.	-6	1
COc1ccc(C(=O)NC2CC2)cc1OC1CCN(Cc2ccccc2)CC1	-8	-23	4	-17	3
CCCCN(CC)Cc1c(O)ccc2c(-c3ccccc3)cc(=O)oc12	-7	-27	6	-10	-1
COc1ccccc1NS(=O)(=O)c1cc([N+](=O)[O-])ccc1N/N=C/c1sc(N2CCOCC2)nc1-c1ccccc1	0	-9	7	0	33*
CN1CCCN(C(c2ccccc2)c2ccc(Cl)cc2)CC1 (stereo unspecified)	6	-17	3	-4	40*

High-throughput results from PubChem BioAssay.
